Test results as given in PubChem BioAssay AID449734 (Southern Research Specialized Biocontainment Screening …, 2010).
Active and inactive are the calls of the source. The rule behind the calls is not given here.

Experiment: S. typhi GFP reporter counter-screen inhibition, late-stage follow-up, counter-screen for PhoP regulon inhibitor project, round 4, purified and synthesized compounds (AID 449734)

Question: Which outcome does the source give for S=C(NCc1ccc(Cl)cc1)Nc1ccccc1I here?
Answer: Its outcome is “inactive”.

Question: With S=C(NCc1ccc(Cl)cc1)NN1CCOCC1 as the compound, how does the outcome read?
Answer: The outcome was “inactive”.

Question: With O=C(Nc1ccc(Cl)cc1)N1CCCN(Cc2cccc(Br)c2)C1 as the compound, how does the outcome read?
Answer: Its outcome is “inactive”.

Question: With S=C(NCc1ccc(Cl)cc1)Nc1ccc(I)cc1 as the compound, how does the outcome read?
Answer: Its outcome is “inactive”.

Question: For S=C(NCc1ccc(Cl)cc1)Nc1ccccc1Br, which outcome is on record?
Answer: The outcome was “inactive”.

Question: With S=C(NCc1ccccc1)NCc1ccc(Cl)cc1 as the compound, how does the outcome read?
Answer: Its outcome is “inactive”.

Question: Which outcome does the source give for S=C(NCc1ccc(Cl)cc1)Nc1ccccn1 here?
Answer: The outcome was “inactive”.

Question: Which outcome does the source give for FC(F)(F)c1ccccc1NC(=S)NCc1ccc(Cl)cc1 here?
Answer: The outcome was “inactive”.

Question: With O=C(Nc1ccc(Cl)cc1)N1CCN(Cc2ccccc2F)C1 as the compound, how does the outcome read?
Answer: The outcome was “inactive”.

Question: With S=C(NCc1ccc(Cl)cc1)Nc1cccc(Br)c1 as the compound, how does the outcome read?
Answer: The outcome was “inactive”.

Question: With CN1CCN(C(=S)NCc2ccc(Cl)cc2)CC1 as the compound, how does the outcome read?
Answer: Its outcome is “inactive”.

Question: Which outcome does the source give for O=C(NC1CCCCC1)N1CCCN(Cc2ccccc2F)C1 here?
Answer: The outcome was “inactive”.

Question: Which outcome does the source give for S=C(NCc1ccc(Cl)cc1)NC1CCCCC1 here?
Answer: The outcome was “inactive”.

Question: For FC(F)(F)c1ccc(NC(=S)NCc2ccc(Cl)cc2)cc1, which outcome is on record?
Answer: The outcome was “inactive”.

Question: Which outcome does the source give for N#Cc1ccc(CN2CCCN(C(=O)Nc3ccc(Cl)cc3)C2)cc1 here?
Answer: The outcome was “inactive”.

Question: With COc1cccc(CNC(=S)Nc2ccncc2)c1 as the compound, how does the outcome read?
Answer: Its outcome is “inactive”.

Question: With S=C(NCc1ccc(Cl)cc1)NC1CCOCC1 as the compound, how does the outcome read?
Answer: Its outcome is “inactive”.

Question: Which outcome does the source give for S=C(NCc1ccc(Cl)cc1)Nc1ccncn1 here?
Answer: The outcome was “inactive”.

Question: Which outcome does the source give for O=C(Nc1ccc(Cl)cc1)N1CCCN(Cc2cccc(F)c2)C1 here?
Answer: Its outcome is “inactive”.

Question: Which outcome does the source give for Cc1ccccc1NC(=O)N1CCCN(Cc2ccccc2F)C1 here?
Answer: The outcome was “inactive”.
